# Experimental data taken from PubChem BioAssay (EPA / NIEHS).
# Active and inactive are the calls of the source. How the source made its calls: active means hit-call score of the fitted dose curve at least 0.9, where 1 is the maximum; inactive means score below 0.9.
# Assay: CEETOX_H295R_OHPREG: CeeTox H295R High-throughput Steroidogenesis Assay for OH-Pregnenolone (OHPREG) (AID 2283434)
# Details: actives raise or lower the signal
# Experimental: CEETOX_H295R is a cell-based, multiplexed-readout assay that uses H295R, a human adrenal gland cell line, with measurements taken at 48 hours after chemical dosing in a 96-well plate.CEETOX_H295R_OHPREG is one of 23 assay component(s) measured or calculated from the CEETOX_H295R assay. It is designed to make measurements of hormone induction, a form of inducible reporter, as detected with […] by HPLC-MS-MS technology.Data from the assay component CEETOX_H295R_OHPREG was analyzed into 1 assay endpoint. This assay endpoint, CEETOX_H295R_OHPREG, was analyzed with bidirectional fitting relative to DMSO as the negative control and baseline of activity. Using a type of inducible reporter, gain or loss-of-signal activity using HPLC-MS-MS was used to understand synthesis of 17alpha-hydroxypregnenolone in H295R cell line at 48hr of chemical exposure. To generalize the intended target to other relatable targets, this assay endpoint is annotated to the steroid hormone intended target family, where the subfamily is progestagens.
# Cell culture and media preparation procedures were conducted in accordance with OECD Test No. 456 guidelines, with minor modifications. H295R cells (ATCC CRL-2128) were expanded for 5 passages and frozen in batches in liquid nitrogen. Prior to the steroidogenesis assay, H295R cells were thawed and passed at least 4 times. The maximum passage was 10. Cells were maintained in a 1:1 mixture of DMEM/F12 supplemented with 5ml/L ITS+ Premix (BD Bioscience) and 12.5 ml/L Nu-Serum (BD Bioscience). After seeding cells into 96-well plates at 50-60% confluency, cells were allowed to adhere overnight. Prior to chemical testing, culture medium was replaced with 175 uL medium containing 10 uM forskolin to stimulate steroidogenesis for 48 hours. Following prestimulation, forskolin medium was replaced with medium containing test chemical solubilized in DMSO (ensuring a final concentration of 0.1% DMSO). Test chemicals were incubated for 48 hours, then the medium was removed and split into 2 vials containing approximately 75uL each, and stored at -80 C prior to hormone analysis. For steroid quantification, media samples were shipped to OpAns, LLC (Durham, NC) on dry ice, and samples were thawed to room temperature prior to liquid-liquid extraction. Steroid hormones were extracted from media samples using methyl tertbutyl ether (MTBE). An extra derivatization with dansyl chloride was included for estrogen (estrone and estradiol) detection only. Steroid hormones were separated by HPLC, eluted using a reverse phase C18 gradient with electrospray positive ionization, followed by quantification by tandem mass spectrometry (MS/MS). Data were acquired on a MassHunter Workstation Acquisition version B03.01 (Agilent Technologies, Inc.) and processed using MassHunter Quantitative Analysis for QQQ. Accuracy was determined for each hormone analyte from 3 standards to determine upper and lower limits of quantification (ULOQ and LLOQ, respectively) using a 7-point standard curve. Precision and accuracy of the extraction and quantification methods were calculated as the percent relative standard deviation (%RSD) of the spiked standards and percent spiked standard recovered, respectively. The goal was to achieve 100% accuracy (i.e., recover all spiked-in standard at quantification with minimal loss during run time) and good precision (i.e., have %RSD <15% to ensure reproducibility). Test medium was removed following chemical exposure, and cell viability was evaluated in the same wells by MTT. MTT procedures were as follows: after removal of test medium, 500 uL of 0.5 mg/ml of 3-[4,5-dimethylthiazol-2-y]2,5-diphenyltetrazoliumbromide solution was added to the cells. Following a 4-hour incubation at 37 C and 5% CO2 to allow formazan-crystal formation, the MTT solution was removed and blue formazan salt crystals were solubilized using 500uL anhydrous isopropanol with shaking for 20 minutes. […]
Compound,outcome,AC50
Cc1ccccc1OP(=O)(Oc1ccccc1C)Oc1ccccc1C,inactive,
OC(Cc1ccccc1Cl)(Cn1[nH]cnc1=S)C1(Cl)CC1 (centres undefined),inactive,
COc1ccc(N)cc1,inactive,
CC(C)(C)c1ccccc1O,inactive,
CCOCn1c(-c2ccc(Cl)cc2)c(C#N)c(Br)c1C(F)(F)F,,6.2 µM (active)
Cc1cc(C)cc(C)c1,inactive,
CCCSP(=S)(OCC)Oc1ccc(SC)cc1 (centres undefined),,14 µM (active)
CCCCCCCCCCCCN(C)C,inactive,
CC(C)(COCC1CO1)COCC1CO1 (centres undefined),inactive,
CCC[CH2][Sn]([Cl])([Cl])[CH2]CCC,inactive,
Nc1ccc(N)cc1,inactive,
CCOP(=S)(OCC)O/N=C(\C#N)c1ccccc1,inactive,
Cc1cc(Cl)ccc1O,inactive,
Oc1c(Cl)cc(Cl)cc1Cl,inactive,
COC(=O)Nc1cccc(OC(=O)Nc2cccc(C)c2)c1,,4.29 µM (active)
OC(Cc1ccccc1Cl)(Cn1cncn1)C1(Cl)CC1 (centres undefined),,1.37 µM (active)
Oc1cccc(-c2ccccc2)c1,inactive,
O=[N+]([O-])c1ccc(Nc2ccccc2)cc1,inactive,
C[C@]12CC[C@@H](O)C[C@@H]1CC[C@@H]1[C@@H]2CC[C@]2(C)C(=O)CC[C@@H]12,inactive,
Cc1cc(C(C)(C)c2ccc(O)c(C)c2)ccc1O,inactive,
CCOP(=O)(OCC)OC(=CCl)c1ccc(Cl)cc1Cl,inactive,
CC(C)(C)c1cc([N+](=O)[O-])cc(C(C)(C)C)c1O,inactive,
O=S1OC[C@@H]2[C@H](CO1)[C@]1(Cl)C(Cl)=C(Cl)[C@@]2(Cl)C1(Cl)Cl (some centres undefined),,12.1 µM (active)
CC(C)=CC1C(C(=O)OCc2cccc(Oc3ccccc3)c2)C1(C)C (centres undefined),,25.7 µM (active)
